The panel holds about 83,000 compounds, 20% with a hit somewhere; the sample as a whole holds those more often.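 Values shown are percent growth following 48 h exposure of cells in 96-well plates to a single concentration of compound; below 10 was considered active.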 Unmarked numbers belong to inactive results. Activity calls are given as the source filed them.
System: COLO 205 colon
Assay: NCI-60 one-dose screen, 48 h (100 = growth as untreated, 0 = no growth, -100 = all killed)
Conditions: 10 µM unless noted

SMILES | growth
COc1cc(NCCCN=C(N)N)c2ncccc2c1 | 89.8%
ClCCN(CCCl)c1nc(Cl)c(C2CC(c3ccccc3)=NN2c2cc(Cl)cc(Cl)c2)s1 (stereo unspecified) | 121%
CCCCCCCC(=O)OCC(=O)[C@]1(O)Cc2c(O)c3c(c(O)c2[C@@H](OC2CC(N)C(O)C(C)O2)C1)C(=O)c1c(OC)cccc1C3=O (stereo partly specified) | -85.7% (active)
COC[C@@H]1C[C@@]2(C)[C@@H](CC[C@@H]3[C@@H]2CC[C@@]2(C)[C@H]3CC[C@]2(C)O)CC1=O | 109%
C[C@]12CC[C@@H]3c4ccc(Oc5nc(N6CC6)nc(N6CC6)n5)cc4CC[C@H]3[C@@H]1CCC2=O | 32.5%
O=C1OCC2=C1C(c1ccccc1)c1cc3c(cc1N2)OCO3 (stereo unspecified) | -65.7% (active)
CCC1(C)CC(CCNCc2ccccc2O)(c2ccc(C)cc2)CCO1 (stereo unspecified) | 115%
ClCCN(CCCl)Cc1ccc(Nc2ccnc3cc(Cl)ccc23)cc1 | 50.6%
c1ccc(Nc2nc(-c3ccccc3)c[se]2)cc1 | 104%
CCN(CC)CCOC(=O)C(OC(C)C)(c1ccccc1)c1ccccc1 | 98%
CCCc1cc(O)c2c3c(c(=O)oc2c1)CN(C)CC3 | 21%
ClCCN(CCCl)c1ccc(/C=N/Nc2ncnc3nc[nH]c23)cc1 | 90.5%
CCC1(C(C)C)C(=O)NC(=S)NC1=O | 123%
CC(C)(N)Cc1ccccc1 | 116%
CC1(C)N=C(N)N=C(N)N1c1cccc(CCCCc2ccc(Cl)c(S(=O)(=O)F)c2)c1 | 72.7%
COc1cc(C=C2c3ccccc3C(=O)c3ccccc32)ccc1OCCCCOc1cc2c(cc1OC)C(=O)N1CCCC1C=N2 (stereo unspecified) | -93.9% (active)
C[CH2][Sn]([Cl])([Cl])[CH2]C.Oc1ccccc1C=NCCN=Cc1ccccc1O | 116%
COc1ccc(O)c(CNC(=O)CN2CCCC2=O)c1 | 100%
CCOC(=O)C(Cc1ccc(N(CCCl)CCCl)cc1)NC(=O)C(CC(C)C)NC(C)=O (stereo unspecified) | -29.3% (active)

SMILES | growth
C[C@]12CC[C@H]3[C@@H](CC[C@]4(O)C[C@@H](O[C@@H]5O[C@H](CO)[C@@H](O[C@@H]6OC[C@@H](O)[C@H](O)[C@H]6O)[C@H](O)[C@H]5O)CC[C@]34C=O)[C@@]1(O)CC[C@@H]2C1=CC(=O)OC1 | 17.8%
Clc1ccc2nnnn2n1 | -77.3% (active)
CC1(C)N=C(N)N=C(N)N1c1ccc(CCCCc2ccc(Cl)c(S(=O)(=O)F)c2)c(Cl)c1 | 36.3%
CC(=O)[O][Hg][c]1c(N)c(C)cc(C)c1F | -16.6% (active)
O=C(NCCN1CC1)C(=O)NCCN1CC1 | 88.7%
[Au+].[N-]=C=O.c1ccc(CN2[CH-]N(Cc3ccccc3)C(c3ccccc3)=C2c2ccccc2)cc1 | 92.5%
O=C(O)CNC(=O)C(Cl)(Cl)Cl | 106%
N#C[Se]Cc1cc(-c2ccccc2)n(-c2ccc(S(N)(=O)=O)cc2)n1 | -83.4% (active)
CCCCCC1(CCBr)C(=O)NC(=O)NC1=O | 110%
O=C(O)C(O)C(O)C1[O][Sb]([c]2ccc([N+](=O)[O-])cc2)[O]C1CO (stereo unspecified) | 115%
O=Cc1cn(Cc2ccc(Cl)cc2)c2ccccc12 | 22%
COc1cc(NC(C)CCCNC2CN3CCC2CC3)c2ncccc2c1 (stereo unspecified) | 35.3%
Cc1ccc(C(=O)NCCCOc2ccc(N)cc2Cl)cc1S(=O)(=O)F | 105%
CC(=O)OCC1O[C@@H]([S-])C(OC(C)=O)[C@H](OC(C)=O)[C@@H]1OC(C)=O.[Au+].c1ccc(CN2[CH-]N(Cc3ccccc3)C(c3ccccc3)=C2c2ccccc2)cc1 | 13.8%
O=C(Nc1ccc(Cl)cc1)Nc1nccs1 | 3.09% (active)
Clc1ccc(COC(Cn2ccnc2)c2ccc(Cl)cc2Cl)cc1 (stereo unspecified) | 68.8%
CC1CCCC(C[N+](C)(C)C)C1=O (stereo unspecified) | 118%
CC(=O)/C=C/c1ccc2c(c1)OCO2 | 107%
O=C(O)c1ccc([S-])cc1.[Au+].c1ccc(CN2[CH-]N(Cc3ccccc3)C(c3ccccc3)=C2c2ccccc2)cc1 | -66.5% (active)

System: DU-145 prostate
Assay: as above
Conditions: 10 µM unless noted

SMILES | growth
COc1cc(NCCCN=C(N)N)c2ncccc2c1 | 103%
ClCCN(CCCl)c1nc(Cl)c(C2CC(c3ccccc3)=NN2c2cc(Cl)cc(Cl)c2)s1 (stereo unspecified) | 107%
CCCCCCCC(=O)OCC(=O)[C@]1(O)Cc2c(O)c3c(c(O)c2[C@@H](OC2CC(N)C(O)C(C)O2)C1)C(=O)c1c(OC)cccc1C3=O (stereo partly specified) | -100% (active)
COC[C@@H]1C[C@@]2(C)[C@@H](CC[C@@H]3[C@@H]2CC[C@@]2(C)[C@H]3CC[C@]2(C)O)CC1=O | 102%
C[C@]12CC[C@@H]3c4ccc(Oc5nc(N6CC6)nc(N6CC6)n5)cc4CC[C@H]3[C@@H]1CCC2=O | 7.1% (active)
O=C1OCC2=C1C(c1ccccc1)c1cc3c(cc1N2)OCO3 (stereo unspecified) | -36.2% (active)
CCC1(C)CC(CCNCc2ccccc2O)(c2ccc(C)cc2)CCO1 (stereo unspecified) | 103%
ClCCN(CCCl)Cc1ccc(Nc2ccnc3cc(Cl)ccc23)cc1 | 18.6%
c1ccc(Nc2nc(-c3ccccc3)c[se]2)cc1 | 98.4%
CCN(CC)CCOC(=O)C(OC(C)C)(c1ccccc1)c1ccccc1 | 98.8%
CCCc1cc(O)c2c3c(c(=O)oc2c1)CN(C)CC3 | 43%
ClCCN(CCCl)c1ccc(/C=N/Nc2ncnc3nc[nH]c23)cc1 | 62.8%
CCC1(C(C)C)C(=O)NC(=S)NC1=O | 115%
CC(C)(N)Cc1ccccc1 | 115%
CC1(C)N=C(N)N=C(N)N1c1cccc(CCCCc2ccc(Cl)c(S(=O)(=O)F)c2)c1 | 47.5%
COc1cc(C=C2c3ccccc3C(=O)c3ccccc32)ccc1OCCCCOc1cc2c(cc1OC)C(=O)N1CCCC1C=N2 (stereo unspecified) | -92.7% (active)
C[CH2][Sn]([Cl])([Cl])[CH2]C.Oc1ccccc1C=NCCN=Cc1ccccc1O | 111%
COc1ccc(O)c(CNC(=O)CN2CCCC2=O)c1 | 108%
CCOC(=O)C(Cc1ccc(N(CCCl)CCCl)cc1)NC(=O)C(CC(C)C)NC(C)=O (stereo unspecified) | 14.3%

SMILES | growth
C[C@]12CC[C@H]3[C@@H](CC[C@]4(O)C[C@@H](O[C@@H]5O[C@H](CO)[C@@H](O[C@@H]6OC[C@@H](O)[C@H](O)[C@H]6O)[C@H](O)[C@H]5O)CC[C@]34C=O)[C@@]1(O)CC[C@@H]2C1=CC(=O)OC1 | -62.4% (active)
Clc1ccc2nnnn2n1 | 3.28% (active)
CC1(C)N=C(N)N=C(N)N1c1ccc(CCCCc2ccc(Cl)c(S(=O)(=O)F)c2)c(Cl)c1 | 35.3%
CC(=O)[O][Hg][c]1c(N)c(C)cc(C)c1F | 36.3%
O=C(NCCN1CC1)C(=O)NCCN1CC1 | 90.2%
[Au+].[N-]=C=O.c1ccc(CN2[CH-]N(Cc3ccccc3)C(c3ccccc3)=C2c2ccccc2)cc1 | 86.5%
O=C(O)CNC(=O)C(Cl)(Cl)Cl | 107%
N#C[Se]Cc1cc(-c2ccccc2)n(-c2ccc(S(N)(=O)=O)cc2)n1 | -85.6% (active)
CCCCCC1(CCBr)C(=O)NC(=O)NC1=O | 109%
O=C(O)C(O)C(O)C1[O][Sb]([c]2ccc([N+](=O)[O-])cc2)[O]C1CO (stereo unspecified) | 116%
O=Cc1cn(Cc2ccc(Cl)cc2)c2ccccc12 | 95.5%
COc1cc(NC(C)CCCNC2CN3CCC2CC3)c2ncccc2c1 (stereo unspecified) | 112%
Cc1ccc(C(=O)NCCCOc2ccc(N)cc2Cl)cc1S(=O)(=O)F | 107%
CC(=O)OCC1O[C@@H]([S-])C(OC(C)=O)[C@H](OC(C)=O)[C@@H]1OC(C)=O.[Au+].c1ccc(CN2[CH-]N(Cc3ccccc3)C(c3ccccc3)=C2c2ccccc2)cc1 | 68.5%
O=C(Nc1ccc(Cl)cc1)Nc1nccs1 | 17.7%
Clc1ccc(COC(Cn2ccnc2)c2ccc(Cl)cc2Cl)cc1 (stereo unspecified) | 71.6%
CC1CCCC(C[N+](C)(C)C)C1=O (stereo unspecified) | 115%
CC(=O)/C=C/c1ccc2c(c1)OCO2 | 104%
O=C(O)c1ccc([S-])cc1.[Au+].c1ccc(CN2[CH-]N(Cc3ccccc3)C(c3ccccc3)=C2c2ccccc2)cc1 | -47.2% (active)

From PubChem BioAssay (NCI)
